# Values joined by “and” are separate entries in the source; they are usually repeats but may differ in a detail not shown here. Equal entries are not always repeated. Results filed as inconclusive are left out. Values without a mark were called inactive. Active and inactive are the calls of the source. Calls come from the whole dose curve; as a rule, active = well fitted inhibition curve with a large enough effect; inconclusive = small, poorly fitted or top-dose-only effect; inactive = flat fitted curve, though single readings scatter.
# Experiments:
# [1] = test system: HEK293; assay: Cytotoxic Profiling of Annotated Libraries Using Quantitative High-Throughput Screening (AID 1296008); details: Five cell lines viability, CellTiter-Glo ATP luminescence, 48-72 h; max response: hits give low values
# Outline: (§1)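 Compounds were pin-transferred onto cells and incubated 48 or 72 hr at 37 degree Celsius, 95% humidity. CellTiter-Glo was added, plates sat 10 min at room temperature, then ATP-coupled luminescence was imaged as the viability read-out.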
# [2] = test system: HaCat; assay: as above; details: Five cell lines viability, CellTiter-Glo ATP luminescence, 48-72 h; max response: hits give low values
# Outline: as §1
# [3] = test system: KB-3-1; assay: as above; details: Five cell lines viability, CellTiter-Glo ATP luminescence, 48-72 h; max response: hits give low values
# Outline: as §1
# [4] = test system: MCC-13; assay: qHTS assay to identify novel small-molecules to repurpose for Merkel cell carcinoma treatment (AID 1296009); details: MCC and control cell lines, CellTiter-Glo viability, 72 h; series mostly up to 46 µM
# Outline: (§2)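 Cells exposed to NPC (8-point) and MIPE (11-point) compound dilutions for 72 hr at 37 degree celsius; viability read by CellTiter-Glo luminescence, normalized to no-cell and DMSO in-plate controls.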
# [5] = test system: CRL-7250; assay: Cytotoxic Profiling of Annotated Libraries Using Quantitative High-Throughput Screening (AID 1296008); details: Five cell lines viability, CellTiter-Glo ATP luminescence, 48-72 h; max response: hits give low values
# Outline: as §1
# [6] = test system: NIH3T3; assay: as above; details: Five cell lines viability, CellTiter-Glo ATP luminescence, 48-72 h; max response: hits give low values
# Outline: as §1
# [7] = test system: HEK293T; assay: qHTS assay to identify novel small-molecules to repurpose for Merkel cell carcinoma treatment (AID 1296009); details: MCC and control cell lines, CellTiter-Glo viability, 72 h; series mostly up to 44.8 µM
# Outline: as §2
# % is set by controls: 0 for no effect and ±100 for the full control effect; potency is the fitted concentration of half-maximal effect.
# Note: nearly all actives have a fitted effect of over 60% in size.
smiles,measurement,setting,value
CC(=O)ON=C1C(c2c(O)[nH]c3cc(Br)ccc23)=Nc2ccccc21,Potency,[1],14.8 µM (active)
same,max response,[2],-13.8%
same,max response,[3],-15.3%
same,Potency,[4],inactive
C[C@]12CCC(=O)C=C1[C@@H]1CC1[C@H]1[C@H]3[C@@H]4C[C@H]4[C@@]4(CCC(=O)O4)[C@@]3(C)CC[C@H]12 (stereo partly specified),max response,[5],3.77%
same,max response,[2],-9.69%
same,outcome,[6],inactive
same,Potency,[4],inactive
C#C[C@]1(O)CC[C@@H]2[C@@H]3CCc4cc(O)ccc4[C@H]3CC[C@@]21C,max response,[5],-14.3%
same,Potency,[3],20.9 µM (active)
same,max response,[6],-5.15%
same,Potency,[4],inactive
Cc1[nH]c(C=C2C(=O)Nc3ccccc32)c(C)c1CCC(=O)O,Potency,[1],4.18 µM (active)
same,max response,[2],0.623%
same,max response,[3],3.92%
same,Potency,[6],1.48 µM (active)
CC[C@@]1([C@@H]2O[C@@H]([C@H]3O[C@@](O)(CO)[C@H](C)C[C@H]3C)C[C@H]2C)CC[C@H]([C@]2(C)CC[C@]3(C[C@H](O)[C@@H](C)[C@@H]([C@@H](C)[C@@H](OC)[C@H](C)C(=O)O)O3)O2)O1,Potency,[1],0.144 µM (active)
CC(C)(O)CC[C@@H](O)[C@](C)(O)[C@H]1CC[C@@]2(O)C3=CC(=O)[C@@H]4C[C@@H](O)[C@@H](O)C[C@]4(C)[C@@H]3CC[C@]12C,max response,[1],-3.79%
same,max response,[2],-11.3%
same,max response,[3],-6.66%
same,max response,[6],0.822%
same,Potency,[4],inactive
Cc1cncc2cccc(S(=O)(=O)N3CCCN(C(=O)CN)C[C@@H]3C)c12,outcome,[1],inactive
same,Potency,[2],8.33 µM (active)
same,max response,[3],-18.7% and -19.4%
same,Potency,[6],26.4 µM (active)
same,Potency,[7],inactive
CN1CCc2c(c3ccccc3n2Cc2ccc(C(=O)NO)cc2)C1,max response,[5],-28.2% and -9.31%
same,Potency,[3],26.4 µM (active)
same,Potency,[4],inactive
CCOC(=O)C1=C(C)NC(=S)NC1c1cccc(O)c1 (stereo unspecified),max response,[5],-18.5%
same,max response,[2],-10%
same,Potency,[3],0.0469 µM (active)
same,Potency,[4],1.48 µM (active)
Cn1cc(C2=C(c3c4n(c5ccccc35)CCC(CN)C4)C(=O)NC2=O)c2ccccc21 (stereo unspecified),Potency,[1],13.2 µM (active)
same,Potency,[2],37.2 µM (active)
same,Potency,[3],6.62 µM (active)
same,Potency,[6],16.6 µM (active)
COc1cc(OC)c(C=CS(=O)(=O)Cc2ccc(OC)c(NCC(=O)O)c2)c(OC)c1,Potency,[1],0.118 µM (active)
same,max response,[2],3.08%
same,Potency,[6],0.105 µM (active)
COc1ccc(S(=O)(=O)Nc2cc(-c3c(O)ccc4ccccc34)c(O)c3ccccc23)cc1,max response,[5],-21.5%
same,max response,[2],-11.6%
same,outcome,[6],inactive
same,Potency,[4],inactive
COc1cc(C)c(Sc2cnc(NC(=O)c3ccc(CNC(C)C(C)(C)C)cc3)s2)cc1C(=O)N1CCN(C(C)=O)CC1 (stereo unspecified),Potency,[1],14.8 µM (active)
same,Potency,[2],26.4 µM (active)
same,Potency,[3],11.8 µM (active)
same,Potency,[4],inactive
CC(C=CC1=C(C)CCCC1(C)C)=CC=CC(C)=CC(=O)Nc1ccc(O)cc1,Potency,[1],6.79 µM (active)
same,Potency,[3],38.2 µM (active)
same,Potency,[6],48.1 µM (active)
same,Potency,[4],inactive
COc1cc2c(cc1O)CCC1C2CC[C@@]2(C)C1CC[C@@H]2O (stereo partly specified),Potency,[3],3.32 µM (active)
same,Potency,[6],4.18 µM (active)
C#CCC(Cc1cnc2nc(N)nc(N)c2n1)c1ccc(C(=O)N[C@@H](CCC(=O)O)C(=O)O)cc1 (stereo partly specified),Potency,[2],3.32 µM (active)
same,Potency,[3],0.146 µM (active)
same,Potency,[6],0.332 µM (active)
CC(C)NC[C@@H](C(=O)N1CCN(c2ncnc3c2[C@H](C)C[C@H]3O)CC1)c1ccc(Cl)cc1,Potency,[1],0.209 µM (active)
same,Potency,[2],4.18 µM (active)
same,Potency,[4],inactive
Oc1ccc(-c2ccc(-c3cc(Nc4cccc(CNC5CC5)c4)n[nH]3)cc2)c(O)c1,Potency,[1],1.18 µM (active)
same,Potency,[3],1.32 µM (active)
O=C(NC1CC1)c1cccc(-c2ccc3c(NC(=O)C4CC4)n[nH]c3c2)c1,Potency,[3],4.18 µM (active)
O=C(CCCCCCC(=O)Nc1cccnc1)NO,Potency,[3],14.8 µM (active)
same,Potency,[4],26.4 µM (active)
Nc1nc(N)c2nc(-c3cccc(O)c3)c(-c3cccc(O)c3)nc2n1,Potency,[2],14.8 µM (active)
same,Potency,[3],10.5 µM (active)
same,Potency,[4],inactive
NC(=NCCCCCCN=C(N)N=C(N)Nc1ccc(Cl)cc1)N=C(N)Nc1ccc(Cl)cc1,Potency,[1],13.2 µM (active)
same,Potency,[3],8.33 µM (active)
O=[N+]([O-])c1cn2c(n1)OC[C@@H](OCc1ccc(OC(F)(F)F)cc1)C2,max response,[3],-6.53%
same,max response,[6],-7.72%
same,Potency,[4],inactive
CCOc1cc2c(c(F)c1OCC)C(=N)N(CC(=O)c1cc(N3CCOCC3)c(OC)c(C(C)(C)C)c1)C2,Potency,[1],16.4 µM (active)
same,Potency,[4],inactive

# — PubChem BioAssay (NCATS)
